Results on 14 molecules are retold here after PubChem BioAssay (NCATS).

Results filed as inconclusive are left out. Calls of active or inactive are those of the source. Calls come from the whole dose curve; as a rule, active = well fitted inhibition curve with a large enough effect; inconclusive = small, poorly fitted or top-dose-only effect; inactive = flat fitted curve, though single readings scatter.

Assay in all cases: qHTS profiling for inhibitors of Plasmodium falciparum proliferation (AID 504749); note: nearly all actives have a fitted effect of over 60% in size
What all share (conditions): P. falciparum in erythrocytes, SYBR Green DNA, 72 h; series mostly up to 12.8 µM

One experiment has as its system 3D7. The method in brief:
(§1)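 Three-day growth assay of blood-stage parasites in erythrocytes (0.3% parasitemia, 2.5% hematocrit) at 37 C, 5% CO2, quantified by SYBR Green DNA staining after overnight detergent lysis.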

A further experiment concerns AA1029. The method in brief:
as §1

The next experiment relates to AS120. The method in brief: as §1
In the next experiment the test system is CP191. The method in brief:
as §1

Another experiment concerns CP192. The method in brief:
as §1

A further experiment deals with CP194. The method in brief:
as §1

In a further experiment the test system is CP217. The method in brief: as §1
The test system of another experiment is CP237. The method, boiled down:
as §1

The next experiment concerns CP252. The method in brief:
as §1

The test system of the next experiment is CP256. The method in brief: as §1
The test system of another experiment is CP265. The method, boiled down: as §1
For the next experiment, the system named is CP286. The method in brief:
as §1

A further experiment relates to CP291. The method in brief: as §1
For a further experiment, the system named is DIV30. The method, boiled down:
as §1

The next experiment relates to ECU. The method in brief: as §1
The subject of another experiment is N140. The method in brief: as §1
The test system of the next experiment is PAD. The method in brief:
as §1

The test system of the next experiment is PC26. The method, boiled down: as §1
The test system of another experiment is SC27B. The method, boiled down: as §1
The test system of the next experiment is TAB109. The method in brief:
as §1
Potency is the fitted concentration of half-maximal effect.

Regarding `COc1cc(N[C@@H](C)CCCN)c2ncccc2c1`, the Potency in the experiment on 3D7 is 1.78 µM (active); in the experiment with AA1029 it was 2.51 µM (active); in the experiment on AS120 it was 0.794 µM (active); in the experiment with CP191, 1 µM (active); with CP192, 2.56 µM (active); in the experiment with CP194, 3.61 µM (active). Further, the Potency with CP217 is 1.12 µM (active); in the experiment with CP237, 2.51 µM (active); with CP252 it was 1.26 µM (active); in the experiment with CP256 it was 1.26 µM (active); with CP265, 2 µM (active); in the experiment on CP286, 891 nM (active). The Potency was 1.81 µM (active) in the experiment with CP291; 2.03 µM (active) in the experiment on DIV30; 1 µM (active) in the experiment with ECU; 2.82 µM (active) in the experiment on N140; 891 nM (active) in the experiment with PAD; 2.28 µM (active) in the experiment with PC26. For the same molecule, the Potency with SC27B was 2 µM (active); in the experiment with TAB109, 1.78 µM (active).

With `CC=C(/C(=C/C)c1ccc(O)cc1)c1ccc(O)cc1`, the Potency entry with 3D7, in the experiment with AA1029, with AS120, in the experiment on CP191, with CP192 and with CP194 was “inactive” throughout. The Potency entry with CP217, with CP237, with CP252, in the experiment with CP256, in the experiment with CP265 and with CP286 was “inactive” in each case. In addition, the Potency result in the experiment with CP291, with DIV30, in the experiment with ECU, in the experiment with N140, in the experiment with PAD and in the experiment on PC26 was “inactive” in each case. In addition, the Potency entry in the experiment on SC27B and in the experiment with TAB109 was “inactive” in each case.

Consider `CCOC(=O)Oc1c(OC)cc(C(=O)O[C@H]2C[C@H]3CN4CCc5c([nH]c6cc(OC)ccc56)[C@@H]4C[C@H]3[C@@H](C(=O)OC)[C@@H]2OC)cc1OC`, for which the Potency with 3D7 was 3.16 µM (active); with AS120, 3.55 µM (active); with CP237, 3.16 µM (active); with CP286 it was 2510 nM (active); with DIV30 it was 7.21 µM (active); with N140, 3.55 µM (active). Besides, the Potency is 3550 nM (active) with PAD, 5.73 µM (active) in the experiment on PC26 and 3.55 µM (active) in the experiment on TAB109.

As for `CCC(C)(C)C(=O)O[C@@H]1C[C@H](C)C=C2C=C[C@H](C)[C@@H](CC[C@H]3C[C@@H](O)CC(=O)O3)[C@H]21`, the Potency result in the experiment on 3D7, with AA1029, with AS120, in the experiment with CP191, in the experiment on CP192 and in the experiment with CP194 was “inactive” throughout. Moreover, the Potency result in the experiment with CP217, with CP237, in the experiment on CP252, in the experiment with CP256, in the experiment on CP265 and in the experiment with CP286 was “inactive” each time. In addition, the Potency result in the experiment on CP291, in the experiment with DIV30, in the experiment with ECU, in the experiment on N140, with PC26 and in the experiment on SC27B was “inactive” in each case. For the same molecule, the Potency result with TAB109 was “inactive”.

Regarding `O=C(OC[C@@H](O)CO)c1ccccc1Nc1ccnc2cc(Cl)ccc12`, the Potency entry with 3D7, with AA1029, in the experiment on AS120, with CP191, in the experiment on CP192 and with CP194 was “inactive” each time. The Potency result in the experiment with CP217, in the experiment on CP237, with CP252, with CP265, in the experiment with CP291 and in the experiment with DIV30 was “inactive” each time. Moreover, the Potency result in the experiment with ECU, with N140, with PC26, with SC27B and in the experiment with TAB109 was “inactive” throughout.

In the case of `CC1(C)S[C@@H]2[C@H](NC(=O)[C@@H](N)c3ccccc3)C(=O)N2[C@H]1C(=O)O[C@H]1OC(=O)c2ccccc21`, the Potency entry in the experiment on 3D7, in the experiment with AA1029, in the experiment on AS120, in the experiment with CP191, in the experiment with CP192 and with CP194 was “inactive” each time. The Potency entry in the experiment with CP217, in the experiment on CP237, with CP252, with CP256, in the experiment on CP265 and in the experiment with CP286 was “inactive” in each case. Besides, the Potency result in the experiment with CP291, in the experiment on DIV30, with ECU, in the experiment with N140, in the experiment on PAD and in the experiment with PC26 was “inactive” in each case. The Potency entry in the experiment on SC27B and in the experiment on TAB109 was “inactive” throughout.

Take `COC(=O)[C@@H]1[C@@H]2C[C@H]3c4[nH]c5cc(OC)ccc5c4CCN3C[C@@H]2C[C@H](OC(=O)/C=C\c2cc(OC)c(OC)c(OC)c2)[C@H]1OC`: the Potency is 3.16 µM (active) with AA1029; 3.55 µM (active) with AS120; 3.55 µM (active) with CP217; 5.1 µM (active) in the experiment on DIV30; 3.55 µM (active) in the experiment with N140; 6.42 µM (active) with PC26.

With `CCN(CC)[C@@H](C)CN1c2ccccc2Sc2ccccc21`, the Potency entry with CP192, in the experiment with CP256, in the experiment with DIV30 and in the experiment on PAD was “inactive” each time.

On to `CN1CCC[C@@H](CC2c3ccccc3Sc3ccccc32)C1`, for which the Potency entry in the experiment on CP191, with CP192, in the experiment with CP217, with CP252, in the experiment on CP256 and in the experiment with ECU was “inactive” in each case. Further, the Potency entry in the experiment on PAD and in the experiment on SC27B was “inactive” each time.

Turning to `CO[C@]1(NC(=O)[C@H](C(=O)O)c2ccc(O)cc2)C(=O)N2C(C(=O)O)=C(CSc3nnnn3C)CO[C@H]21`, the Potency entry in the experiment on 3D7, in the experiment on AA1029, in the experiment on AS120, with CP191, with CP192 and with CP194 was “inactive” each time. In addition, the Potency entry with CP217, with CP237, in the experiment with CP252, in the experiment with CP256, in the experiment on CP265 and with CP286 was “inactive” each time. Besides, the Potency result in the experiment with CP291, in the experiment on DIV30, in the experiment on ECU, in the experiment on N140, in the experiment with PAD and with PC26 was “inactive” each time. Moreover, the Potency entry in the experiment with SC27B and with TAB109 was “inactive” each time.

For the molecule `CCO[C@H]1O[C@@H]([C@H](COCc2ccccc2)OCc2ccccc2)[C@@H](OCc2ccccc2)[C@H]1O`, the Potency result in the experiment on 3D7, in the experiment on AA1029, in the experiment on CP191, in the experiment with CP192, in the experiment on CP194 and with CP217 was “inactive” throughout. For the same molecule, the Potency result in the experiment with CP237, with CP252, with CP265, in the experiment with CP286, in the experiment with CP291 and with ECU was “inactive” throughout. Further, the Potency entry with PAD, in the experiment with SC27B and in the experiment on TAB109 was “inactive” in each case.

With `CCC(=O)[C@@]1(C)[C@H](C)C[C@@H]2[C@@H]3CCC4=CC(=O)C=C[C@@]4(C)[C@H]3[C@H](O)C[C@]21C`, the Potency result in the experiment on AA1029, in the experiment with AS120, with CP191, in the experiment on CP192, in the experiment on CP194 and in the experiment on CP217 was “inactive” throughout. Besides, the Potency entry with CP252, in the experiment on CP256, in the experiment on CP265, in the experiment with CP291, in the experiment on DIV30 and in the experiment on ECU was “inactive” throughout. The Potency entry in the experiment on PAD, in the experiment with PC26, in the experiment with SC27B and in the experiment with TAB109 was “inactive” in each case. Also, the Potency in the experiment on CP237 was 3.55 µM (active).

For `COc1ccc2c(c1)N(C[C@@H](C)CN(C)C)c1ccccc1S2`, the Potency result with 3D7, in the experiment with AA1029, in the experiment on AS120, with CP191, in the experiment with CP192 and in the experiment with CP194 was “inactive” in each case. The Potency entry with CP217, with CP252, in the experiment on CP256, with CP265, in the experiment on CP286 and in the experiment on CP291 was “inactive” in each case. Further, the Potency result in the experiment on ECU, in the experiment with N140, in the experiment with PAD, in the experiment with SC27B and in the experiment with TAB109 was “inactive” throughout.

Consider `O=C(O)[C@@H]1[C@@H]2C[C@H]3c4[nH]c5ccccc5c4CCN3C[C@@H]2CC[C@@H]1O`, for which the Potency entry in the experiment on 3D7, in the experiment with N140, in the experiment with PC26 and in the experiment with SC27B was “inactive” in each case.
